Data from the supplement of paper PMC12339681.
Where a name gives a salt, the structure may show the parent alone.

What follows are compounds tested on PBMC-derived induced microglia-like cells (piMGLC) (assay: synaptosome phagocytic index relative to DMSO control (fraction of DMSO); higher = more phagocytosis). Settings: concentration: 10 uM (2 uM for compounds listed in Table S2); pretreatment time: 24 h; assay time: 3 h.

Compound | synaptosome phagocytic index
O=C1c2cccc3c2[C@H](CCC3)CN1[C@@H]1CN2CCC1CC2 [Palonosetron_(Hydrochloride)] | 0.526
C[C@H]1[C@H](NC(=O)/C(=N\OC(C)(C)C(=O)O)c2csc(N)n2)C(=O)N1S(=O)(=O)O [Aztreonam] | 0.528
N[C@H](C(=O)O)[C@H](O)c1ccc(O)c(O)c1 [Droxidopa] | 0.507
CCN1CCN(Cc2ccc(Nc3ncc(F)c(-c4cc(F)c5nc(C)n(C(C)C)c5c4)n3)nc2)CC1 [Abemaciclib] | 0.228
O=C(c1ccc(F)cc1)N1CCC[C@H](c2nc(-c3ccc(F)cc3)no2)C1 | 0.938
CCc1nc(N)nc(N)c1-c1ccc(Cl)cc1 [Pyrimethamine] | 1.01
COc1ccc2c(c1)c(CC(=O)O)c(C)n2C(=O)c1ccc(Cl)cc1 [Indomethacin_(sodium_hydrate)] | 0.618
CCC(C)n1ncn(-c2ccc(N3CCN(c4ccc(OCC5COC(Cn6cncn6)(c6ccc(Cl)cc6Cl)O5)cc4)CC3)cc2)c1=O (stereo unspecified) [Itraconazole] | 0.377
NC(=O)[C@H](Cc1c[nH]c2ccccc12)NC(=O)CNC(=O)[C@H](CCCN=C(N)N)NC(=O)[C@@H]1C[C@@H](O)CN1C(=O)[C@@H](N)Cc1ccc(F)cc1 [Nemifitide_(diTFA)] | 0.903
CCc1nn(CCCN2CCN(c3cccc(Cl)c3)CC2)c(=O)n1CCOc1ccccc1 [Nefazodone_(hydrochloride)] | 1.37
C=C[C@H]1CN2CC[C@H]1C[C@@H]2[C@@H](O)c1ccnc2ccc(OC)cc12 [Quinidine] | 0.962
OC1(CN2CCC(COc3noc4cccc(O[C@@H]5CCOC5)c34)CC2)CCOCC1 | 0.793
COc1ccc(OCCN2CCN(C(=O)c3cc4ccccc4[nH]3)CC2)cc1 | 1.22
CC1=NN(c2ccccc2)C(=O)C1 [Edaravone] | 0.555
C[C@@H](c1ncncc1F)[C@](O)(Cn1cncn1)c1ccc(F)cc1F [Voriconazole] | 0.893
Nc1cc(C(F)F)c(-c2nc(N3C4CCC3COC4)nc(N3C4CCC3COC4)n2)cn1 | 0.347
C#Cc1cccc(Nc2ncnc3cc(OCCOC)c(OCCOC)cc23)c1 [Erlotinib_(Hydrochloride)] | 0.391
CN1CC[C@H](c2c(O)cc(O)c3c(=O)cc(-c4ccccc4Cl)oc23)[C@H](O)C1 [Flavopiridol_(Hydrochloride)] | 0.995

Compound | synaptosome phagocytic index
CCc1cc(F)c2nc(N3CCC(NC4CCOCC4)CC3)c(-c3nc(C)no3)c(C)c2c1 | 1.21
Cc1ccc(Nc2nccc(N(C)c3ccc4c(C)n(C)nc4c3)n2)cc1S(N)(=O)=O [Pazopanib] | 0.785
Clc1cccc(Cl)c1NC1=NCCN1 [Clonidine_(hydrochloride)] | 0.898
O=C(O)Cc1ccccc1Nc1c(Cl)cccc1Cl [Diclofenac] | 1.01
C[N+](C)(C)CCOP(=O)([O-])OC[C@H](O)CO [sn-Glycero-3-phosphocholine] | 0.483
C[N+](C)(C)CCO.[Cl-] [Choline_(chloride)] | 0.799
Cc1ccc(NC(=O)c2ccc(CN3CCN(C)CC3)cc2)cc1Nc1nccc(-c2cccnc2)n1 [Imatinib_(Mesylate)] | 0.52
CN(C)CCC[C@@]1(c2ccc(F)cc2)OCc2cc(C#N)ccc21 [Escitalopram_(oxalate)] | 0.946
CN[C@@H]1[C@H](O[C@H]2[C@H](O[C@H]3[C@H](O)[C@@H](O)[C@H](N=C(N)N)[C@@H](O)[C@@H]3N=C(N)N)O[C@@H](C)[C@]2(O)C=O)O[C@@H](CO)[C@H](O)[C@H]1O [Streptomycin_(sulfate)] | 0.697
COC(=O)/C=C/C(=O)OC [Dimethyl_fumarate] | 0.706
CCc1c2c(nc3ccc(OC(=O)N4CCC(N5CCCCC5)CC4)cc13)-c1cc3c(c(=O)n1C2)COC(=O)[C@]3(O)CC [Irinotecan] | 0.692
CC(=O)OCC[N+](C)(C)C [Acetylcholine_(chloride)] | 0.587
C[C@H](Cn1cnc2c(N)ncnc21)OCP(=O)(O)O [Tenofovir] | 0.906
O=C(c1ccc(Cl)cc1)N(Cc1ccccc1)C1CCCCC1 | 0.616
CN(CCOc1ccc(CC2SC(=O)NC2=O)cc1)c1ccccn1 (stereo unspecified) [Rosiglitazone] | 1.19
Cc1ccnc2c1NC(=O)c1cccnc1N2C1CC1 [Nevirapine] | 0.84
C=CC(N)CCC(=O)O (stereo unspecified) [Vigabatrin] | 0.918
Oc1cc(-c2nc(-c3ccccc3)[nH]c2-c2ccncc2)ccc1Cl | 0.229
